According to the supplement of paper PMC11383364:
Several values for one entry are separate records, joined by “and”; a condition that tells them apart may be missing. Equal values may be shown once. ± gives the standard deviation of the averaged measurements.

Each compound was assayed on SUM149 (assay: percent difference in area under dose-response curve of relative cell number, RPMI vs HPLM; higher = drug relatively more effective in HPLM than RPMI (negative = less effective in HPLM)). Settings: treatment time: 72 h; dose range: 10-point, 1 nM to 20 µM; media compared: RPMI vs HPLM.
In the case of Cc1csc(-c2nnc(Nc3ccc(Oc4ncccc4-c4ccnc(N)n4)cc3)c3ccccc23)c1, the “percent difference in area under dose-response curve” value (“percent difference in area” below) is reported as -35.1%. For CC(C)[C@H](C(=O)Nc1ccc(C(=O)NO)cc1)c1ccccc1, the “percent difference in area” value was -15.2%. In the case of Nc1nc(Cl)nc2c1ncn2[C@H]1C[C@H](O)[C@@H](CO)O1 [Cladribine], the “percent difference in area” value is reported as -12.6 ± 2.1%. In the case of CCCS(=O)(=O)Nc1ccc(F)c(C(=O)c2c[nH]c3ncc(-c4ccc(Cl)cc4)cc23)c1F [Vemurafenib], the “percent difference in area” value is reported as 6.44%. CN1CCN(c2cccc(Nc3nc4c(-c5ccc(S(C)(=O)=O)cc5)cccn4n3)c2)CC1 was tested, and the “percent difference in area” value was -13.7%. For CCOC(=O)c1[nH]c2cc(Cl)ccc2c1C(C(=O)NC(C)(C)C)N(C=O)Cc1ccc(Cl)cc1 (centres undefined), the “percent difference in area” value was 0.502%. In the case of COc1cc(Nc2ncc(F)c(Nc3ccc4c(n3)NC(=O)C(C)(C)O4)n2)cc(OC)c1OC, the “percent difference in area” value is reported as 6.12%. For C/C=C1\NC(=O)[C@H]2CSSCC/C=C/[C@H](CC(=O)N[C@H](C(C)C)C(=O)N2)OC(=O)[C@H](C(C)C)NC1=O [Romidepsin], the “percent difference in area” value was -30.5%. In the case of O=C(c1cc(Cc2n[nH]c(=O)c3ccccc23)ccc1F)N1CCN(C(=O)C2CC2)CC1 [Olaparib], the “percent difference in area” value is reported as -24.4 ± 6.6%. For CCCCCCCCc1ccc(CCC(N)(CO)CO)cc1 [Fingolimod], the “percent difference in area” value was 3.22 ± 1.4%. With CCCCCCNC(=O)n1cc(F)c(=O)[nH]c1=O [Carmofur] the “percent difference in area” value was -3.39%. Cc1cc(Nc2cc(N3CCN(C)CC3)nc(Sc3ccc(NC(=O)C4CC4)cc3)n2)n[nH]1 was tested, and the “percent difference in area” value was -14.9%. With Cc1ccc(S(=O)(=O)/C=C/C#N)cc1 the “percent difference in area” value was 0.814%. With Nc1ccccc1NC(=O)c1ccc(CNC(=O)OCc2cccnc2)cc1 [Entinostat] the “percent difference in area” value was -2.21%. With C=CCNC1=C2C[C@@H](C)C[C@H](OC)[C@H](O)[C@@H](C)/C=C(\C)[C@H](OC(N)=O)[C@@H](OC)/C=C\C=C(/C)C(=O)NC(=CC1=O)C2=O the “percent difference in area” value was -27.6% and -16.3%. Cc1ccc(NC(=O)c2cccc(C(C)(C)C#N)c2)cc1Nc1ccc2ncn(C)c(=O)c2c1 was tested, and the “percent difference in area” value was -22.2%. CC1=C(/C=C/C(C)=C/C=C/C(C)=C/C(=O)Nc2ccc(O)cc2)C(C)(C)CCC1 [Fenretinide] was tested, and the “percent difference in area” value was -3.15%. O=S(=O)(N=Cc1c(O)ccc2ccccc12)c1cccs1 was tested, and the “percent difference in area” value was -2.44%. For CCc1c2c(nc3ccc(OC(=O)N4CCC(N5CCCCC5)CC4)cc13)-c1cc3c(c(=O)n1C2)COC(=O)[C@]3(O)CC [Irinotecan_HCl_Trihydrate], the “percent difference in area” value was -10.1%.
